# Screening data: PubChem BioAssay, The Scripps Research Institute Molecular Screening Center
# MsrA inhibitor: bovine MsrA enzyme inhibitors, primary screen, biochemical, absorbance, HTS. purified bovine MsrA, absorbance read-out. Methionine sulfoxide reductase A (Bos taurus). hit rate 0.75% among 360,000. inhibition, % at 15.5 µM; in the data active = inhibition above about 4.5%;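 note: 0% = vehicle wells with enzyme and 100% = reference inhibitor wells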
# SMARCA2 act: SMARCA2 (BRM) function activators, primary screen, cell-based, luminescence, high throughput. activation, % at 9.1 µM. hit rate 1% among 370,000. MG213 cells, MMTV-luciferase reporter, dexamethasone, overnight; in the data active = activation above about 7.8%;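 note: 0% = vehicle wells and 100% = reference activator wells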
# bovine MsrA act: bovine MsrA enzyme activators, primary screen, biochemical, absorbance, HTS; purified bovine MsrA, absorbance read-out; AID 602163, 2012; activation, % at 10.6 µM; hit rate 0.3% among 360,000; in the data active = activation above about 7.5%;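 note: 0% = vehicle and 100% = reference activator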
# KLK7 zymogen act: proKLK7 zymogen activators, primary screen, biochemical, fluorescence intensity. activation, % at 7 µM. Kallikrein-7 (Homo sapiens), P49862. hit rate 0.9% among 370,000. purified proKLK7, EDANS-DABCYL substrate fluorescence; 100% is mature enzyme control, 0% vehicle;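 active = activation above the mean of all tested compounds plus 3 SD, computed per campaign excluding outliers beyond control limits, cut at about 13% in these data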
# Target sequence (P49862 whole entry, looked up): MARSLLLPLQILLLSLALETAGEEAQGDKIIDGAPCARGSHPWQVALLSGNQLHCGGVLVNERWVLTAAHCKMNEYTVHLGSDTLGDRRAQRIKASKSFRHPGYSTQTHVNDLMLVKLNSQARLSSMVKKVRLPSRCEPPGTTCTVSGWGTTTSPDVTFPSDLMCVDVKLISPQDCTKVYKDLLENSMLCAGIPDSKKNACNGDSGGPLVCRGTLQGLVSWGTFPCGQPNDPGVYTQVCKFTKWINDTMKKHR
# * hit, by the source's call; . = no result shown; ! = not active in a repeat. Shown are actives, neighbours in structure and some others; about 2.8% of the full set was active somewhere.
SMILES,MsrA inhibitor,SMARCA2 act,bovine MsrA act,KLK7 zymogen act
CCOCCn1c2ccccc2c2nc3ccccc3nc21,4.7*,3.1,-1.8,-4.8
CC(C)C[C@@H]1CC2=C(C(=O)OC(C)(C)O2)[C@H](CCc2ccccc2)O1,-1.0,3.0,-2.0,-0.1
O=C(NCCNc1ccc([N+](=O)[O-])cc1)c1cc(F)c(F)cc1Cl,3.0,-3.4,-3.5,-0.4
c1csc(-c2nc3c4ccccc4c4ccccc4c3[nH]2)c1,1.5,-1.1,1.6,18.4*
COc1cc(C2C3=C(CCCC3=O)Nc3[nH]n(-c4ccccc4)c(=O)c32)ccc1OC(C)=O (configuration not stated),4.6*,-2.7,-3.5,-0.6
N#Cc1c(C(F)(F)F)cc(-c2ccccc2)[nH]c1=O,2.0,0.3,-3.0,25.5*
Cc1ccc(C)c(N2CCN(C(=O)CCS(=O)(=O)c3ccc4c(c3)CCN4C(=O)C3CC3)CC2)c1,0.0,7.9*,-1.8,-0.7
CCSc1nc2c(c(=O)[nH]1)C(c1ccccn1)C1=C(CC(C)(C)CC1=O)N2 (configuration not stated),-0.5,-0.7,-1.9,32.1*
Clc1cccc(-c2cc3nc4c(c(N5CCOCC5)n3n2)CCCC4)c1,4.8*,2.5,-7.4,-5.2
CN(C)c1ccc(C=c2c3ccccc3n3c2cc(-c2ccc(Cl)cc2)[n+]3C)cc1,4.2,-8.8,14.5*,-0.1
O=C(O)c1ccc(-c2nc3ccccc3[nH]2)cc1,0.7,-0.5,-3.4,4.5
Cc1ccc(S(=O)(=O)/N=C2/NC(=O)/C(=C/c3ccccc3)S2)cc1,4.6*,-0.1,-3.8,-0.1
N=C1N(C(=O)OCc2ccccc2)/C(=C\C2=CCCCC2)C(Cc2ccccc2)N1Cc1ccccc1 (configuration not stated),.,-3.4,.,-0.1
CC(C)(C)N1Cc2nnn(CC3CCCCC3)c2-c2ccccc2S1(=O)=O,.,1.7,.,0.3
Cc1nc(NC(=O)CN2CCOCC2)sc1-c1ccccc1,0.2,3.4,1.1,-0.1
NS(=O)(=O)c1ccc2nc(NC(=O)c3ccc4ncsc4c3)sc2c1,.,.,-3.7,.
Cc1cc(C)c(C)c(OCCCCN2CCCCC2)c1,-0.5,7.9*,-2.4,-0.9
CCOc1ccc(Cn2ccnc2)cc1[N+](=O)[O-],1.0,12.6*,-0.8,0.7
CCOC(=O)c1c(C)[nH]c(C)c1S(=O)(=O)NCCc1sccc1C,0.8,-3.5,-0.8,0.0
C=C1C(=O)[C@]23C[C@H]1CC[C@H]2[C@]1(C)[C@@H](OC(C)=O)CC[C@@](C)(C(=O)O)[C@H]1C[C@@H]3OC(C)=O,-0.6,7.9*,-1.6,-0.7
O=C(c1cccc(-c2cncc3nccn23)c1)N1CCOCC1,0.2,-2.3,-4.2,11.5
O=C(O)c1cccc(Nc2cc(Cl)c3nonc3c2[N+](=O)[O-])c1,4.6*,-4.6,-7.3,0.1
Cc1ccc2[nH]c3nc(N/N=C/c4cccc(O)c4)nnc3c2c1,0.3,0.8,-4.5,-0.4
Cn1cccc1-c1nc2ccc(NC(=O)c3ccco3)cc2[nH]1,7.3*,-2.9,-1.4,-0.1
COc1cc2cc(CN(Cc3nnnn3Cc3ccco3)C3CCCCC3)c(=O)[nH]c2cc1OC,1.8,1.2,-0.5,12.8*
SMILES,MsrA inhibitor,SMARCA2 act,bovine MsrA act,KLK7 zymogen act
CC1(c2nnnn2Cc2ccccc2)CCC(=O)N1CCc1ccccc1F (configuration not stated),0.9,-4.3,-14.4,0.7
COCCCNc1nc2c(c(=O)[nH]c(=O)n2C)n1CCCc1ccccc1,-1.1,7.9*,-3.2,-0.5
O=C(N[C@H](Cc1ccccc1)C(=O)O)[C@H]1O[C@@H](n2ccc(=O)[nH]c2=O)[C@H](O)[C@@H]1O,1.7,-3.3,.,-0.5
Cc1cc(C(=O)CN2CCCCC2)c(C)n1-c1ccc(F)cc1,0.0,5.0,-0.7,0.5
CCCN1CCN(CCCNC(=O)CN2C(=O)COc3ccc(C(C)(C)C)cc32)CC1,-1.4,-1.5,0.3,-0.1
COc1ccc(-c2coc3cc(O)ccc3c2=O)cc1,-0.1,2.7,0.1,-7.3
CCOc1cc(/C=C2\SC(=S)N(Nc3ccccc3)C2=O)ccc1O,0.6,3.9,-11.5,0.3
CC(/C=C/c1cccc([N+](=O)[O-])c1)=N\NC(=O)c1ccncc1,2.3,-3.7,-6.3,-0.5
CSc1nc(-c2ccccc2)nc(C(C)C)n1,1.7,-1.1,-1.0,0.3
Cc1ccc(Cc2c(-c3ccc(Cl)cc3)nc3cc(C)ccn23)cc1,0.6,7.8*,-11.4,-0.1
COc1cc(NC(=O)c2ccc(N)nc2)cc(C(=O)Nc2cccc(C(F)(F)F)c2)c1,0.5,7.9*!,-2.8,-0.6
O=C(/C=C/Nc1ccc(F)c(F)c1)c1cccs1,0.9,3.8,-4.1,-0.6
Cc1ccc(-c2n[nH]c(Cc3ccccc3)n2)cc1,-0.5,7.9*,-4.9,-0.6
CCC(Oc1ccccc1F)C(=O)NCCN1CCOCC1 (configuration not stated),-1.4,0.7,-0.4,-0.5
O=C(Nc1ccc(-c2nc3ccc(NC(=O)c4cccs4)cc3[nH]2)cc1)c1cccs1,3.5,9.1*,-8.8,-33.4
CCC[C@H]1CN(c2ccc(Br)cc2)C(=O)[C@@H]1CC(=O)NC,-0.2,-4.4,-4.5,0.2
COc1ccc(Cn2nnnc2CN(Cc2cc3ccc(C)cc3[nH]c2=O)C2CCCC2)cc1,2.4,0.0,-1.5,14.9*
N#Cc1ccc(CSc2nc3sc4c(c3c(=O)n2-c2ccc(Br)cc2)CCCC4)cc1,.,-4.9,.,-0.5
O=[N+]([O-])c1ccc(/C=C/c2ccncc2)cc1,2.4,7.9*,-4.0,-0.2
O=C(Nc1cccc(C(=O)N2CCOCC2)c1)c1ccccc1,-0.3,-1.1,1.0,-0.3
CCCCN1CCCOc2cc(Br)ccc2S1(=O)=O,.,-0.8,.,0.6
C=CCn1c(Cn2c(-c3cnccn3)nc3ccccc32)nc2ccccc21,3.3,-1.0,-7.1,0.3
CCCCCC(=O)C(=O)c1ccc(O)cc1O,4.6*,-2.4,-3.7,1.0
O=c1c2ccccc2[nH]c2ccc(O)cc12,-0.7,0.2,0.1,9.7
C[C@@H]1CN([C@@H](C)CO)C(=O)c2cc(Br)cnc2O[C@@H]1CN(C)S(C)(=O)=O,-1.8,-2.5,0.0,0.3
CC(=O)NC(CC(=O)NCCN1C(=O)S/C(=C\c2ccccc2)C1=O)c1ccccc1 (configuration not stated),4.6*,-1.9,-9.1,-0.5
O=C(NC(c1ccc(Cl)cc1)c1ccsc1)C1CCN(CCOc2ccc(Cl)cc2)CC1 (configuration not stated),-0.1,2.3,-0.1,0.5
CC(C)(C)c1ccc(C(=O)N2CCN(Cc3ccccc3)CC2)cc1,-1.9,-2.1,-0.9,0.5
CCc1ccc(CN(C)Cc2nc(Cc3cccc(C(F)(F)F)c3)no2)nc1,-0.7,1.3,3.3,-0.3
